Only some compounds are listed: those with a hit (about 4.7% of all), similar ones and a draw of the others.
D1 ag = agonists of human D1 dopamine receptor; P21728; HEK293 T-REx D1 cells, calcium flux, agonist mode; activation, % at 2 µM; 360,000 tested, 1% active; also: 0% is about no effect
Target sequence (P21728 whole entry, looked up): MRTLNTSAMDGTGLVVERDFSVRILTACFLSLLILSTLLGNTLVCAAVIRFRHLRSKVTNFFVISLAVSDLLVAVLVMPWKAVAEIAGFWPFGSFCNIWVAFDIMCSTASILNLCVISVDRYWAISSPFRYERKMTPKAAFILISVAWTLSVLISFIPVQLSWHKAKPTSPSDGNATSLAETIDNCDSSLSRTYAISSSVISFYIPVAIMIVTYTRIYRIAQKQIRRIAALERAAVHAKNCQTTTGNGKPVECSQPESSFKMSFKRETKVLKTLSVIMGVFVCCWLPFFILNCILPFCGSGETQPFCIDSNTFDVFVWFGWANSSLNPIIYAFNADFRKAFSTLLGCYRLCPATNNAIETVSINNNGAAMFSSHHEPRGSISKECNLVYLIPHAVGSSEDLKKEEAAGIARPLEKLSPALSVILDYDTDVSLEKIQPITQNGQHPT
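Agonism was scored from calcium flux recorded over 180 s (1 read/s) after pintool compound addition, following a 10-cycle baseline. Cells were inducible force-coupled HEK293 TREx D1, plated overnight at 30 C and loaded with no-wash calcium dye.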
TRHR ag = agonists of human TRH receptor; P34981; TRHR cells, calcium flux fluo-8, FDSS agonist mode; activation, % at 2 µM; AID 493084; 360,000 tested, 0.18% active; also: 0% is about no effect
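Fluo-8-loaded TRHR cells; 10 s baseline, compound added, kinetic Ca2+ fluorescence read 1/s, agonist mode.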
D1 antag = human D1 dopamine receptor antagonism | AID 504652 | 360,000 tested, 3.2% active | HEK293 TREx D1 cells, calcium flux, dopamine EC80; active compounds read low | activity change, negative = inhibition, % at 10 µM | P21728; in the data active = activity change below about -30%; also: % is scaled to controls: 0 for no effect and ±100 for the full control effect
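After overnight tetracycline induction at 30 C, force-coupled D1 HEK293 cells took up a no-wash calcium dye at room temperature. Compounds were added and monitored 180 s, and the response to EC80 dopamine was then recorded.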
TRHR PAM = TRH receptor (human) allosteric enhancement | P34981 | TRHR cells, fluo-8 calcium fluorescence, EC20 TRH enhancement | enhancement, % at 2 µM | 360,000 tested, 0.66% active | AID 493056; in the data active = enhancement above about 30%; also: 0% is about no effect
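TRHR-expressing cells loaded with fluo-8 calcium dye were read kinetically (ex 480/em 530) during compound addition, then stimulated with an EC20 of TRH (10 nM final). Enhancement of the Gq-mediated intracellular calcium response was scored.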
D1 potentiator = potentiators of human D1 dopamine receptor; 360,000 tested, 0.036% active; P21728; HEK293 TREx D1 cells, calcium flux, dopamine EC20 potentiation; potentiation, % at 10 µM; in the data active = potentiation above about 30%; also: 0% is about no effect
Numbers without * were called inactive. Rule as the data show it, unless noted: active = activation above about 30%; inactive = the rest.

`O=C(Nc1ccc(Cl)cc1)c1ccc2c(c1)N(Cc1ccccc1)CCS2` gave D1 ag 0, TRHR ag 1, D1 antag -9, TRHR PAM 1 and D1 potentiator -2.
Screening Cc1ccc(CN2C(=O)N/C(=C\c3ccc(N4CCOCC4)cc3)C2=O)cc1 returned D1 ag 2, TRHR ag 0, D1 antag -2, TRHR PAM -3 and D1 potentiator -6.
Screening O=C1C(Cl)=C(N2CCOCC2)C(=O)N1c1cccc(C(F)(F)F)c1 returned D1 ag 4, TRHR ag 0, D1 antag -34*, TRHR PAM 1 and D1 potentiator -6.
Cc1ccc2nc(/C(C#N)=C/c3ccc(-c4ccc(F)cc4F)o3)[nH]c2c1 was read as D1 ag 219*, TRHR ag 52*, D1 antag 1, TRHR PAM -4 and D1 potentiator 8.
For CN(C)CCNC(C(=O)Nc1cccc(S(=O)(=O)N2CCOCC2)c1)c1ccccc1 (stereo not drawn) the results were D1 ag 0, TRHR ag 1, D1 antag -15, TRHR PAM 36* and D1 potentiator -1.
CN1/C(=C\C=C(/C#N)C(=O)Nc2ccc(Cl)cc2)C(C)(C)c2ccccc21 was read as D1 ag 81*, TRHR ag 46*, D1 antag 3, TRHR PAM 8 and D1 potentiator -5.
Screening COc1ccc(N2CCN(C(=O)CN3CCSc4ccccc43)CC2)cc1 returned D1 ag 4, TRHR ag 0, D1 antag 11, TRHR PAM 1 and D1 potentiator -1.
For Cc1nc(=O)c(-c2ccccc2)c(C)n1CCCO the results were D1 ag 3, TRHR ag -1, D1 antag -4, TRHR PAM 6 and D1 potentiator -2.
Cc1c(O)c2c3c(cccc3c1O)C(=O)N(c1ccccc1)C2=O was read as D1 ag 53*, TRHR ag 29, D1 antag -8, TRHR PAM 2 and D1 potentiator -2.
N#C/C(=C/c1ccc(N2CCOCC2)o1)c1nc2ccccc2[nH]1 was read as D1 ag 64*, TRHR ag 28, D1 antag 7, TRHR PAM -2 and D1 potentiator 1.
Screening Cc1c(NC(=O)/C=C/c2ccc(S(=O)(=O)N3CCOCC3)cc2)c(=O)n(-c2ccccc2)n1C returned D1 ag 1, TRHR ag 0, D1 antag -8, TRHR PAM 34* and D1 potentiator -1.
Cc1ccc(-c2nc3ccccc3[nH]2)cc1NC(=O)COc1cccc(C)c1C was read as D1 ag 2, TRHR ag -1, D1 antag 0, TRHR PAM 0 and D1 potentiator -3.
Fc1cccc(CSc2nc(NCCc3ccccc3)c3ccccc3n2)c1 was read as D1 ag 24, TRHR ag 2, D1 antag -46*, TRHR PAM 24 and D1 potentiator -5.
For O=C(NCCCn1ccnc1)c1cc(-c2ccc(Cl)cc2)nc2ccccc12 the results were D1 ag -1, TRHR ag 0, D1 antag -39*, TRHR PAM 0 and D1 potentiator -5.
`COCCN(C(=O)Cn1c(C(F)(F)F)nc2ccccc21)c1c(N)n(Cc2ccccc2)c(=O)[nH]c1=O` gave D1 ag 0, TRHR ag 0, D1 antag 16, TRHR PAM 6 and D1 potentiator -2.
Screening Cc1ccnc(OC(C(=O)O)C(OCc2ccccc2)(c2ccccc2)c2ccc(C(F)(F)F)cc2)n1 (stereo not drawn) returned D1 ag 0, TRHR ag 0, D1 antag -2, TRHR PAM 0 and D1 potentiator -6.
Screening O=C(c1cc2cc(Cl)ccc2[nH]1)N1CCc2ccccc2C1 returned D1 ag 6, TRHR ag 0, D1 antag -57*, TRHR PAM 6 and D1 potentiator -8.
For Cc1cc(C)c2c(c1)c(C)cc1nnc(SCC(=O)c3ccc(F)cc3)n12 the results were D1 ag -1, TRHR ag 0, D1 antag 4, TRHR PAM 2 and D1 potentiator 0.
Screening Cc1nnc(SCC(=O)N2CCN(S(=O)(=O)c3ccccc3)CC2)s1 returned D1 ag 1, TRHR ag 0, D1 antag -39*, TRHR PAM -1 and D1 potentiator -4.
COc1cccc(-c2nn(C)c3sc(C(=O)NCCc4cccc(C)c4)cc23)c1 was read as D1 ag 46*, TRHR ag 5, D1 antag -11, TRHR PAM 3 and D1 potentiator 15.
O=C(Nc1ccc(OC(F)(F)F)cc1)N1CCN(c2ccnc3cc(Cl)ccc23)CC1 was read as D1 ag 10, TRHR ag 0, D1 antag -41*, TRHR PAM 4 and D1 potentiator -12.
CCOC(=O)c1ccc(Nc2nc3ccc(C(=O)c4ccccc4)cc3n3c(C)nnc23)cc1 was read as D1 ag 4, TRHR ag 1, D1 antag -12, TRHR PAM 0 and D1 potentiator 0.
Screening CCOc1ccc(CNC(=O)Cn2ncc3c(=O)oc4ccc(C)cc4c32)cc1 returned D1 ag 0, TRHR ag 0, D1 antag -4, TRHR PAM -5 and D1 potentiator -1.
For CN1CCc2c(sc3nc(SCC(=O)NCc4ccco4)n(-c4ccccc4)c(=O)c23)C1 the results were D1 ag 3, TRHR ag 0, D1 antag -33*, TRHR PAM -6 and D1 potentiator -8.
For Cc1ccc(-c2nnc3c4ccccc4c(C)nn23)cc1NC(=O)c1ccccc1 the results were D1 ag 0, TRHR ag 0, D1 antag -5, TRHR PAM -1 and D1 potentiator -4.
`CCOC(=O)c1ccc(NC(=O)CCc2c(C)n(CC)c3cc(-c4ccccc4OC)nn3c2=O)cc1` gave D1 ag 2, TRHR ag 0, D1 antag -2, TRHR PAM 6 and D1 potentiator 5.
Screening Cc1ccccc1OCC(=O)NNC(=S)NC(=O)c1ccccc1[N+](=O)[O-] returned D1 ag 2, TRHR ag -1, D1 antag -57*, TRHR PAM 0 and D1 potentiator -6.
`CCn1c(/C=C/c2ccc(O)c(O)c2)nc2ccccc2c1=O` gave D1 ag 2, TRHR ag 8, D1 antag 2, TRHR PAM 34* and D1 potentiator 1.
`Nc1ccc2c3c(cccc13)C(=O)N(c1ccccc1)C2=O` gave D1 ag 384*, TRHR ag -1, D1 antag -42*, TRHR PAM 1 and D1 potentiator -6.
Screening COc1ccccc1N1N=C(c2ccc([N+](=O)[O-])cc2)CC1c1ccccc1 (stereo not drawn) returned D1 ag 63*, TRHR ag 24, D1 antag -6, TRHR PAM 2 and D1 potentiator -4.

Compound activity: PubChem, National Center for Advancing Translational Sciences (NCATS)
